High-throughput results deposited in PubChem by several laboratories.
In the library only some 6.2% were active in any assay of this set; here they are far more common.
Cardio protect – cardioprotection against H2O2-induced cell death, primary screen, uHTS, H9c2 cells, ATPLite luminescence. H9c2 cardiomyocytes, H2O2 injury protection, 2 h. protection from H2O2 cell death, % at 20 µM. 360,000 compounds, 0.63% hits;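 active means compounds giving at least 50% protection of heart cells from peroxide-induced death in the single-dose screen, raw or plate-pattern-corrected value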;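 further: 0% = DMSO wells with peroxide and 100% = DMSO wells without peroxide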
NR3A LBD binder – binders of NR3A ligand-binding domain, primary screen, biophysical, differential scanning fluorimetry, uHTS; NR3A LBD differential scanning fluorimetry, Tm shift; 0% = protein alone, 100% = glycine-bound protein; Tm shift relative to glycine control, % at 25 µM; 340,000 compounds, 2.5% hits; AID 1259313, 2017;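 active means melting temperature shift of at least 10% of the positive control shift, at one fixed dose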
SUMO Mot1 rescue – yeast Mot1-301 growth rescue at high temperature, primary screen, SUMOylation pathway inhibitor project, S. cerevisiae, ATP luminescence, 38.5C; S. cerevisiae Mot1-301 growth rescue; percent above DMSO median, 100 means doubled; growth rescue, % at 18.8 µM; AID 2716, 2010; 320,000 compounds, 1% hits;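 active means every valid replicate shows activation above 250% relative to neutral control wells; inactive means the rest, any valid replicate at or below 250%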;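 further: OY570 slx delta 5 strain wells were the positive control but not used for scaling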
AI-2 QS modul – Vibrio harveyi AI-2 quorum sensing modulators, primary screen, JMH597 strain, luminescence/OD600 ratio | activity change, % at 7.5 µM | Vibrio harveyi JMH597 AI-2 luminescence/OD600 ratio, 9 h; active compounds read low; strain lacks LuxN and CqsS sensors; 0 = neutral-control median | 300,000 compounds, 0.4% hits | AID 2094, 2009; in the data active means activity change below about -75%, passing the limit was not always enough;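 further: luminescence divided by OD600 gain over 9 h not by final OD600 alone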
AHR activator – AHR activators, primary screen, cell-based, luminescence, luciferase reporter, human | AHR-responsive luciferase reporter cells | activation, % at 5 µM | 320,000 compounds, 2.5% hits | AID 2796, 2010; in the data active means activation above about 47%;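 further: 0% = vehicle wells and 100% = reference agonist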
Target sequence (P35869 whole entry, looked up): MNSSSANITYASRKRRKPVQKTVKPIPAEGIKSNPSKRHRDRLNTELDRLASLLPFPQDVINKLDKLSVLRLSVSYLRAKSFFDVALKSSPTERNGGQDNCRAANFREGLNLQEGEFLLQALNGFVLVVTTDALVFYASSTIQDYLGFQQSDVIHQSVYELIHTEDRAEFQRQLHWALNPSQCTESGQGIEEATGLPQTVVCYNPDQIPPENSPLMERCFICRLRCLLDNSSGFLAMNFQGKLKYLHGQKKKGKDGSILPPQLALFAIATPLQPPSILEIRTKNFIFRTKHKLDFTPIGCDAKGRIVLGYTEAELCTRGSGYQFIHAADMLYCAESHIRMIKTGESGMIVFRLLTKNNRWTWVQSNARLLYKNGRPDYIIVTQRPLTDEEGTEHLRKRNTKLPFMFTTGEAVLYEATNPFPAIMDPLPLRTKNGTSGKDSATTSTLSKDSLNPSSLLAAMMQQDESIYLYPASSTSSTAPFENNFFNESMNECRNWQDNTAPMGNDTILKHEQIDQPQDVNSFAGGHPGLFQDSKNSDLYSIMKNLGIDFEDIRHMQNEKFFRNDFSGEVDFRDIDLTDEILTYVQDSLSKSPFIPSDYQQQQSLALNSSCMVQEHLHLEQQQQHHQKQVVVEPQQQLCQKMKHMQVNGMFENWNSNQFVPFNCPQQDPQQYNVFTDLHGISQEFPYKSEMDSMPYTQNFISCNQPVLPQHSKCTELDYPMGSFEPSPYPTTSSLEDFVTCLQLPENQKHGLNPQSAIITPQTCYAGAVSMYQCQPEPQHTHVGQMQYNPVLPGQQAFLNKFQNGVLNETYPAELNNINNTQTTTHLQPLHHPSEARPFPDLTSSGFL
NTR1 ag – agonists of human NTR1, primary screen, imaging, U2OS cells, beta-arrestin-GFP, high content; Neurotensin receptor type 1 (Homo sapiens), P30989; NTR1-U2OS beta-arrestin-GFP spot imaging, agonist mode; activation, % at 20 µM; 330,000 compounds, 0.17% hits; AID 493036, 2011;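 active means activation at or above 40% of the spot to cytoplasm intensity ratio, with at least 20 cells analyzed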;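 further: 0% = DMSO without peptide and 100% = 100 nM NTR1 peptide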
The depositor's hits bear a star; . = no result given.

SMILES	Cardio protect	NR3A LBD binder	SUMO Mot1 rescue	AI-2 QS modul	AHR activator	NTR1 ag
COc1ccccc1NC(=O)N[C@@H](Cc1c[nH]c2ccccc12)C(=O)NN	0.0	-2.2	4.2	14.3	.	-0.9
Cc1ccccc1NC(=O)c1ccc(Cl)c(NC(=O)c2ccncc2)c1	4.9	-4.5	-22.9	14.5	48.5*	-0.7
O=C(NNC(=O)c1cc2cc3ccccc3nc2s1)c1cccc(C(F)(F)F)c1	13.4	5.4	1.3	19.8	48.3*	-1.0
CCCCNC(=O)c1ccccc1NC(=O)c1ccc2c(c1)OCO2	-5.7	2.9	-3.9	-0.8	58.1*	-1.3
Cc1ccc(C(=O)Nc2ccc3ccccc3n2)cc1	-14.7	-1.4	20.3	17.8	4.9	2.4
C[C@H]1CN([C@@H](C)CO)C(=O)c2cc(C#CCC3CCCC3)cnc2O[C@@H]1CN(C)C(=O)CC1CC1	-5.7	.	.	.	.	.
Cn1c(CNC(=O)CCNC(=O)c2ccccc2)cc(=O)n(C)c1=O	0.8	0.2	10.8	50.7	3.0	-1.2
Cc1ccc(N/N=C(\C#N)C(=N)N2CCCCCC2)cc1	-23.3	5.2	36.3	1.7	26.1	3.5
CC(C)CN1C(=S)SC(C)(C)C1n1oc(=O)n(-c2ccc(Cl)cc2)c1=O (stereo not given)	-17.4	10.7*	34.7	8.0	0.3	4.6
COCCN1CCN(c2c3c(nc4cc(-c5cccc(F)c5)nn24)CCC3)CC1	86.2*	-6.0	22.5	22.5	10.3	0.2
N/C(=N\OC(=O)c1ccc(F)cc1)c1ccccc1	-13.2	-3.9	7.8	-11.3	59.9*	5.1
CC(=O)CSc1nsc(SCC(C)=O)c1C#N	10.1	3.1	-1.9	3.0	23.1	-1.8
COc1ccc(C(=O)N/C(=C\c2cn(C)c3ccccc23)C(=O)NCCCn2ccnc2)cc1	3.5	-1.2	-11.6	11.6	-1.3	-0.5
Cc1ccc(/C=C/S(=O)(=O)NCCC(=O)NCc2ccccc2F)cc1	-2.3	-2.4	9.8	.	2.6	2.4
CCN(CC)S(=O)(=O)c1ccc(OC)c(NC(=O)COc2ccc3c(C)cc(=O)oc3c2)c1	6.4	11.4*	15.7	-3.1	4.2	-0.4
Cc1ccsc1/C=C/c1ccc2cccc(O)c2n1	30.5	-17.7	78.8	26.2	93.9*	6.6
O=C(Nc1nnc(-c2ccccc2)o1)c1ccc(Cl)cc1	29.0	-7.7	.	-48.0	0.7	0.0
Cc1ccc(/C=N/NC(=O)c2c[nH]c3ccccc23)o1	1.7	16.9*	-16.8	5.6	71.8*	0.6
Cc1onc(-c2ccccc2)c1-c1nnc(COC(=O)c2ccc(O)cc2)o1	0.4	10.1*	.	.	.	6.8
C/C(=N\NC(=O)c1cc2c(s1)CCC(C)C2)c1ccncc1 (stereo not given)	-4.5	-5.8	3.9	20.8	55.9*	3.8
C=C(C)COc1ccc(-c2ncncc2Oc2ccc(OC)cc2)c(O)c1	3.3	21.0*	9.6	-4.9	13.9	1.4
C/C(=N\N=c1/sc2ccccc2n1C)c1ccc(N2CCOCC2)cc1	-5.3	7.3	-15.0	10.4	53.4*	5.6
COc1cccc(N=Nc2ccc3ccccc3c2O)c1	-19.4	-6.2	2.4	2.7	78.0*	5.1
CCOc1ccccc1NC(=O)Nc1ccc2c(c1)CCC2	-8.3	2.2	-2.3	24.6	78.2*	2.1
Cc1cccc(NC(=O)c2ccc([N+](=O)[O-])o2)c1C	-16.5	-0.6	4.7	23.2	-1.7	6.7
Cc1ccc(C(=O)NC(=S)Nc2c(C)ccc3nsnc23)cc1	1.6	11.2*	2.9	-10.5	93.8*	0.9
